High-throughput results deposited in PubChem BioAssay by National Center for Advancing Translational Sciences (NCATS).
Only some compounds are listed: those with a hit (about 6.8% of all), similar ones and a draw of the others.
MCF10A rerep: A quantitative high throughput screen for small molecules that induce DNA re-replication in MCF 10a normal breast cells. Potency, µM (series often up to 46.1 µM), for inactives: top-dose activity, positive = re-replication, most hits filed as activators. MCF 10A DNA re-replication, Hoechst nuclear intensity, 48 h. AID 624296, 2012. 350,000 compounds, 2.9% hits; note: % of control where 0% means no effect; nearly all actives have a fitted effect of over 50% in size
PTAP TSG101 blk: qHTS Assay for Iinhibitors of HIV-1 Budding by Blocking the Interaction of PTAP/TSG101. Tumor susceptibility gene 101 protein (Homo sapiens), Q99816. 340,000 tested, under 10 active. Potency, µM (doses to about 115 µM), without a hit: top-dose activity change, negative = inhibition, most hits filed as inhibitors. Fluorescence polarization, FITC-PTAP peptide / Tsg101 binding; active = well fitted inhibition curve with a large enough effect in the main read-out, with a control signal flat, not every such curve was filed as active; inconclusive = small, poorly fitted or top-dose-only effect, or effect the other way, or a change in a side signal; inactive = no such curve, though single readings can be large or run the other way; note: % of control where 0% means no effect
Target sequence (Q99816 whole entry, looked up): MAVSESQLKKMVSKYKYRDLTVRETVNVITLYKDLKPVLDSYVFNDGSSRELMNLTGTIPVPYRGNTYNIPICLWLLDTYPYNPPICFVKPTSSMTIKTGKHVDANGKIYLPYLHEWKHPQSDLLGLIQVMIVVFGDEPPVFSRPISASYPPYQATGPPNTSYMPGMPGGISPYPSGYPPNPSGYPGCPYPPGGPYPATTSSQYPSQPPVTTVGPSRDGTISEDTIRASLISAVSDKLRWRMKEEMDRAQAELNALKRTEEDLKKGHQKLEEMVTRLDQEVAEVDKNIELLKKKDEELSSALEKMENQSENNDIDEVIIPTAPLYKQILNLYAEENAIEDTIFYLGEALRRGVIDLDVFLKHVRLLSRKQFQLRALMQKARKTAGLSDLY
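Compounds were pin-transferred onto Tsg101 binding domain (10 uM final) in HEPES pH 7.5 buffer, then FITC-PTAP peptide was added at 50 nM final. After 20 min at RT, polarization reported peptide displacement across a qHTS concentration series.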
SW480 rereplic: A quantitative high throughput screen for small molecules that induce DNA re-replication in SW480 colon adenocarcinoma cells; SW480 DNA re-replication, Hoechst DNA content imaging, 48 h; Potency, µM (top dose mostly 46.1 µM), without a hit: at the top dose re-replication activation, hits mostly activators; 340,000 compounds, 1.8% hits; note: % of control where 0% means no effect; nearly all actives have a fitted effect of over 55% in size
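Image-based DNA-content assay: after two days of treatment, nuclei were labelled with the DNA dye Hoechst and imaged, and hits were compounds raising the count of nuclei showing high fluorescence intensity.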
PINK1 expr mod: A Quantitative High throughput Screen to Identify Chemical Modulators of PINK1 Expression. Potency, µM (series often up to 76.6 µM), for the others: top-dose activation (PINK1 increase), actives largely listed as activators. 410,000 compounds, 0.2% hits. AID 624263, 2012. PINK1 immunofluorescence, high-content cytometry, 24 h; active = well fitted activation curve with a large enough effect; inconclusive = small, poorly fitted or top-dose-only effect; cell line not stated here; note: % of control where 0% means no effect; nearly all actives have a fitted effect of over 65% in size
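Measures PINK1 amount and localization on or inside mitochondria by immunofluorescence. Stable cells get compounds at 5 concentrations for 24 hours before fixation and staining; CCCP controls included.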
KB-3-1 cytotox: qHTS assay for MDR1-selective chemotherapeutics: Primary screen using the parental adenocarcinoma cell KB-3-1 | 400,000 compounds, 1.4% hits | Potency, µM (titrated, usually from 46.1 µM), hits mostly cytotoxic | KB-3-1 viability, CellTiter-Glo ATP luminescence, 72 h; note: % is set by controls: 0 for no effect and ±100 for the full control effect; nearly all actives have a fitted effect of over 60% in size
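Using CellTiter-Glo luminescence, growth of non-resistant KB-3-1 adenocarcinoma cells is assessed 72 h after pin-tool compound addition at 37 °C. Normalized responses across the concentration series yield fitted curves.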
KB-V1 MDR tox: qHTS assay for MDR1-selective chemotherapeutics: Primary screen using the drug-selected MDR subline cells KB-V1; AID 1347076, 2019; KB-V1 MDR cells viability, CellTiter-Glo, 72 h; 400,000 compounds, 3.4% hits; Potency, µM (highest dose often 46.1 µM), usual class: cytotoxic; note: % is set by controls: 0 for no effect and ±100 for the full control effect; nearly all actives have a fitted effect of over 60% in size
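Readout: CellTiter-Glo luminescence, 10 min after addition. Cells: KB-V1 MDR subline, 72 h at 37 degrees C with compound. Analysis: corrected, normalized data fitted to concentration-effect curves.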
Numbers without * were called inactive; [ ] = remark or other dose. Unless noted, calls come from the whole dose curve; as a rule, active = well fitted curve in the direction sought with a large enough effect; inconclusive = small, poorly fitted or top-dose-only effect, or another doubt; inactive = no such curve, though single readings can be large; an effect the other way counts as inactive or inconclusive. Potency is the fitted concentration of half-maximal effect.

N#Cc1ccc(-c2ccc(OCC(=O)NCCc3ccccc3)cc2)cc1 was read as MCF10A rerep 6%, PTAP TSG101 blk 0%, SW480 rereplic 0%, PINK1 expr mod -2%, KB-3-1 cytotox inactive and KB-V1 MDR tox 5.2µM*.
Screening CC(=O)c1ccc(Nc2nc(-c3sc(C)nc3C)cs2)cc1 returned PINK1 expr mod 14%, KB-3-1 cytotox inconclusive and KB-V1 MDR tox 12µM*.
CCCSc1nc2c([nH]c3ccccc32)c(=O)n1C was read as PINK1 expr mod 0%.
For COc1ccc(-c2ccc(CCC(=O)O)n2-c2ccccc2O)cc1 the results were MCF10A rerep 1.8µM*, PTAP TSG101 blk -3%, SW480 rereplic 21µM*, PINK1 expr mod 7%, KB-3-1 cytotox inconclusive and KB-V1 MDR tox inactive.
For CCOc1cccc(-c2cc(C(=O)Nc3ccon3)c3ccccc3n2)c1 the results were MCF10A rerep 8%, PTAP TSG101 blk -2%, SW480 rereplic 2%, PINK1 expr mod 6%, KB-3-1 cytotox inactive and KB-V1 MDR tox 16µM*.
Screening COc1cc(OC)c2nc(-c3cc4c(c(OC)c3)OCCN(C(=O)C(C)c3n[nH]c(=O)c5ccccc35)C4)cc(C)c2c1 (stereo not given) returned PINK1 expr mod 1%.
`Cc1ccc(NC(=O)C2CCCN2S(=O)(=O)c2ccc3nc(-c4ccccc4)[nH]c3c2)cc1C` (stereo not given) gave PINK1 expr mod -2%.
Cc1oc2c(c1C(=O)O)C(=O)c1ccccc1C2=O was read as MCF10A rerep 15%, PTAP TSG101 blk 0%, SW480 rereplic -5%, PINK1 expr mod 0%, KB-3-1 cytotox inconclusive and KB-V1 MDR tox inactive.
For CCN(CC)c1cc(C)c2cc(NC(=O)c3ccccc3Cl)ccc2n1 the results were PINK1 expr mod 4%, KB-3-1 cytotox inconclusive and KB-V1 MDR tox inactive.
CSc1ncccc1C(=O)N1CCOc2ccc(C(C)(O)CCn3cccn3)cc2C1 (stereo not given) was read as PINK1 expr mod -1%.
For COc1ccc2nc(C)cc(N/N=C/c3ccccc3)c2c1 the results were MCF10A rerep 23µM*, PTAP TSG101 blk 0%, SW480 rereplic 16µM*, PINK1 expr mod -4%, KB-3-1 cytotox inactive and KB-V1 MDR tox 21µM*.
For CC1(C)Cc2c(c(-c3ccco3)nc3sc4c(NCC5CCCO5)ncnc4c23)CO1 (stereo not given) the results were MCF10A rerep 23µM*, PTAP TSG101 blk 6%, SW480 rereplic inconclusive, PINK1 expr mod 7%, KB-3-1 cytotox inconclusive and KB-V1 MDR tox inconclusive.
Screening O=C(O)/C=C/C(=O)c1ccc2c(c1)CCc1ccccc1-2 returned MCF10A rerep 3.7µM*, PTAP TSG101 blk -4%, SW480 rereplic 4.1µM*, PINK1 expr mod -1%, KB-3-1 cytotox 13µM* and KB-V1 MDR tox inconclusive.
Screening COc1ccccc1-n1cc(CN2CCc3onc(-c4ccc(Br)cc4)c3C2=O)nn1 returned KB-3-1 cytotox inactive and KB-V1 MDR tox inconclusive.
`CC(C)(C)C(=O)NC(Nc1cccc2cccnc12)C(Cl)(Cl)Cl` (stereo not given) gave MCF10A rerep 21µM*, PTAP TSG101 blk -16%, SW480 rereplic 23µM*, PINK1 expr mod 7%, KB-3-1 cytotox inactive and KB-V1 MDR tox inconclusive.
`COc1cc(C(=O)Nc2ccc(S(=O)(=O)N3CCc4ccccc43)cc2)cc(OC)c1OC` gave MCF10A rerep 6%, PTAP TSG101 blk -3%, SW480 rereplic 15%, PINK1 expr mod 1%, KB-3-1 cytotox inconclusive and KB-V1 MDR tox 5.8µM*.
`COc1ccc(OC)c(CNC(=O)C2CCN(S(=O)(=O)c3cn(C)cn3)CC2)c1` gave PINK1 expr mod 0%.
`COc1ccc(S(=O)(=O)NCc2ccncc2)cc1NC(=O)c1ccccc1` gave MCF10A rerep 29%, PTAP TSG101 blk 1%, SW480 rereplic 12%, PINK1 expr mod 0%, KB-3-1 cytotox inactive and KB-V1 MDR tox inactive.
Screening Cc1ccc(N=C2NC(=O)/C(=C/c3cn(C)c4ccccc34)S2)cc1C returned MCF10A rerep 21µM*, PTAP TSG101 blk inconclusive, SW480 rereplic inconclusive, PINK1 expr mod 5%, KB-3-1 cytotox inconclusive and KB-V1 MDR tox inconclusive.
For COc1ccccc1-n1c(-c2ccccc2)c[n+]2c1CCc1ccccc1-2 the results were MCF10A rerep 16%, PTAP TSG101 blk -7%, SW480 rereplic 0%, PINK1 expr mod inconclusive, KB-3-1 cytotox 3.3µM* and KB-V1 MDR tox inactive.
CCOc1ccc(N(CC(=O)NCc2cccc(OC)c2)S(=O)(=O)c2c(C)noc2C)cc1 was read as MCF10A rerep 17%, PTAP TSG101 blk -10%, SW480 rereplic 4%, PINK1 expr mod 0%[38.3 µM], KB-3-1 cytotox inactive and KB-V1 MDR tox 7.3µM*.
`CC(Oc1ccccc1)c1nnc(SCC(=O)NC2CC2)n1C` (stereo not given) gave MCF10A rerep -16%, PTAP TSG101 blk 1%, SW480 rereplic -4%, PINK1 expr mod 0%, KB-3-1 cytotox inactive and KB-V1 MDR tox inactive.
C/C(=N\NC(=O)c1nnn(-c2nonc2N)c1CN(C)c1ccccc1)c1ccccn1 was read as MCF10A rerep inconclusive, PTAP TSG101 blk 0%, SW480 rereplic 7%, PINK1 expr mod 3%, KB-3-1 cytotox 5.8µM* and KB-V1 MDR tox inconclusive.
Screening C=CCn1c(O)c(N=NC(=S)Nc2cccc(C)c2)c2ccccc21 returned MCF10A rerep -26%, PTAP TSG101 blk 1%, SW480 rereplic inconclusive, PINK1 expr mod inconclusive, KB-3-1 cytotox inconclusive and KB-V1 MDR tox 2.9µM*.
`COc1ccc(NC(=O)c2ccco2)cc1NC(=O)c1cccs1` gave MCF10A rerep 5%, PTAP TSG101 blk -2%, SW480 rereplic -6%, PINK1 expr mod -3%[38.3 µM], KB-3-1 cytotox inactive and KB-V1 MDR tox 8.2µM*.
